From PubChem
HCV inh: blocks hepatitis C virus; Potency, µM (top dose mostly 41.8 µM), inactives show at the highest dose activity change, negative = inhibition, usual class: inhibitors; AID 651820; actives 3.4% (n = 340,000); Huh7.5.1 HCVcc-Cre infection, luciferase reporter, 44 h; active = well fitted inhibition curve with a large enough effect; inconclusive = small, poorly fitted or top-dose-only effect, or another doubt; inactive = no such curve, though single readings can be large or run the other way; note: potency is the fitted concentration of half-maximal effect; % is set by controls: 0 for no effect and ±100 for the full control effect
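Infectious HCV cell culture screen: compound-treated cells (1,000/well, pre-plated 4 h) are infected with HCVcc-Cre at roughly 0.5 moi and grown 44 h. Infection is quantified by luciferase signal after 15 min substrate incubation at room temperature.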
LASV entry inh: Lassa virus entry inhibition | Lassa virus pseudotype entry inhibition, cell reporter | actives 1.2% (n = 300,000) | AID 540256 | Potency, µM (highest dose often 37.9 µM), for the others: at the top dose activity change, negative = inhibition, actives largely listed as inhibitors; calls by dose curve; tested in HEK293 cells; note: potency is the fitted concentration of half-maximal effect; % is set by controls: 0 for no effect and ±100 for the full control effect; nearly all actives have a fitted effect of over 50% in size
HCMV inh: inhibitors of human cytomegalovirus. HFF cells, HCMV-luciferase reporter, 72 h; stronger effect = lower value. actives 4.5% (n = 410,000). activity change, negative = inhibition, % at 57.5 µM; in the data active = activity change below about -60%; inconclusive = no clear call, values can overlap the other calls; inactive = above about -39%; note: % is set by controls: 0 for no effect and ±100 for the full control effect
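Luciferase read-out from HCMV-luciferase-infected HFFs (MOI 1 PFU/cell) 72 h post infection at 37C; compounds added after 16 h cell attachment; activity normalized between buffer-only basal and Salinomycin (10uM) inhibitor controls.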
Marburg entry inh: blocks Marburg virus binding to or entry into cells | Potency, µM (doses to about 37.8 µM), for the others: top-dose activity change, negative = inhibition, actives largely listed as inhibitors | AID 540276 | Marburg virus pseudotyped entry inhibition, cell reporter | actives 1.8% (n = 300,000); calls by dose curve; tested in HEK293 cells; note: potency is the fitted concentration of half-maximal effect; % is set by controls: 0 for no effect and ±100 for the full control effect
FMDV antiviral: blocks foot and mouth disease virus; FMDV antiviral cell-based qHTS; Potency, µM (top dose mostly 57.9 µM), for the others: at the highest dose activity change, negative = inhibition, usual class: inhibitors; actives 1.2% (n = 410,000); AID 1159524; calls by dose curve; tested in HEK293T cells; note: read-out not given here; potency is the fitted concentration of half-maximal effect; % is set by controls: 0 for no effect and ±100 for the full control effect; nearly all actives have a fitted effect of over 45% in size
SARS PLP yeast: SARS-CoV PLP inhibition in yeast | actives 0.19% (n = 330,000) | Potency, µM (top dose mostly 32.9 µM), inactives show at the top dose activity, positive = growth rescue, usual class: activators | AID 485353 | S. cerevisiae expressing SARS-CoV PLpro, growth rescue; calls by dose curve; note: potency is the fitted concentration of half-maximal effect; 0% is about no effect; nearly all actives have a fitted effect of over 55% in size
The depositor's hits bear a star; ! = not confirmed by another sample; [ ] = remark or other dose. Compounds with a hit are over-represented: about 8% of the library has one in this group of screens.

Screening CN1CC[C@@]2(CCN3CCc4c(oc5ccccc45)[C@@H]3C2)N(C)C1=O returned Marburg entry inh 5%.
For COc1cc2c(-c3ccc(O)cc3)nc3c(c(C)nn3-c3ccccc3)c2cc1OC the results were HCV inh 11µM*, LASV entry inh inconclusive, HCMV inh -72*, Marburg entry inh -15%, FMDV antiviral 0% and SARS PLP yeast 8%.
For CCC1CN(C(=O)N2CCC(C(=O)NCCc3ccc(OC)cc3OC)CC2)c2cc(C)ccc2O1 (stereo not drawn) the results were LASV entry inh -18%[46.1 µM], HCMV inh -1 and FMDV antiviral 28µM*.
For N#Cc1cccc(NC(=O)N2CCCC3(CCN(C(=O)c4ccco4)CC3)C2)c1 the results were FMDV antiviral -9%.
`NC(=O)C1(N2CCCCC2)CCN(C(=O)CSc2nc(C(F)(F)F)cc(=O)[nH]2)CC1` gave HCV inh 12%, LASV entry inh -2%, HCMV inh -65*, Marburg entry inh 29%, FMDV antiviral -17% and SARS PLP yeast 3%.
Screening CN1C(C(=O)Nc2cccc(O)c2)=CC(c2ccco2)=NS1(=O)=O returned HCV inh -15%, LASV entry inh -6%[46.1 µM], HCMV inh -63*!, Marburg entry inh inconclusive, FMDV antiviral -27% and SARS PLP yeast 4%.
Cc1ccc(C)c(Cn2c(C3CC(=O)N(c4ccccc4C)C3)nc3ccccc32)c1 (stereo not drawn) was read as LASV entry inh -4%[46.1 µM], HCMV inh -15, Marburg entry inh inconclusive and FMDV antiviral -18%.
`NC(=O)C[C@H](N)c1cn([C@@H](CC(N)=O)C(=O)N2CCNCC2)nn1` gave HCV inh 27%, HCMV inh -60*, FMDV antiviral -11% and SARS PLP yeast 0%.
CCOC(=O)c1c(-c2ccccc2)csc1NC(=O)c1nc(SCC)ncc1Cl was read as LASV entry inh 25%[46.1 µM], HCMV inh 6, Marburg entry inh inconclusive and FMDV antiviral -19%.
Screening Nc1c(C(=O)Nc2ccc(Cl)c(C(F)(F)F)c2)sc2nc3c(cc12)N1CCC3CC1 returned LASV entry inh inconclusive, HCMV inh -93*, Marburg entry inh inconclusive and FMDV antiviral inconclusive.
Screening C=CCn1cccc(C(=O)Nc2ccc(OCC)cc2)c1=O returned HCV inh 11µM*, LASV entry inh inconclusive, HCMV inh -63*, Marburg entry inh -48%[46.1 µM], FMDV antiviral 0% and SARS PLP yeast -4%.
Screening NC(=O)c1cc(N2CC2)c([N+](=O)[O-])cc1[N+](=O)[O-] returned HCV inh 0%, LASV entry inh -15%, HCMV inh -13, Marburg entry inh inconclusive and FMDV antiviral 1.3µM*.
Screening CN1/C(=C\C(=O)COC(=O)c2ccc(O)cc2)C(C)(C)c2ccccc21 returned HCV inh inconclusive, HCMV inh -21, FMDV antiviral -28% and SARS PLP yeast -2%.
For CC(C)(C)OC(=O)NCCCC[C@H](NC(=O)c1nc[nH]c1C(=O)NCc1ccc(CNC(=O)OC(C)(C)C)cc1)C(=O)OC(C)(C)C the results were HCV inh inconclusive, HCMV inh -10, FMDV antiviral -8% and SARS PLP yeast -2%.
`COC(=O)c1sc(-c2ccccc2)cc1NC(=O)Nc1ccc(F)cc1` gave LASV entry inh 15%[46.1 µM], HCMV inh -30, Marburg entry inh -25%[46.1 µM] and FMDV antiviral -14%.
For CCc1nc2ccc(C(=O)N3CCN(c4cc(C)ccc4C)CC3)cc2nc1CC the results were HCV inh inconclusive, LASV entry inh 8%[46.1 µM], HCMV inh -33 and FMDV antiviral -25%.
Screening Cc1cccc(-c2cccc(NC(=O)C3CCCN(C(=O)c4csc(C)n4)C3)c2)c1 (stereo not drawn) returned HCV inh 7.9µM*, HCMV inh inconclusive, FMDV antiviral -12% and SARS PLP yeast -29%.
`CCCCN(C(=O)Cc1ccc([N+](=O)[O-])cc1)C(C(=O)Nc1c(C)cccc1C)C(=O)c1ccc(OC)cc1` (stereo not drawn) gave HCMV inh -29.
For CC(C)Oc1cccc(C(=O)Nc2ccc(N3CCN(C)CC3)cc2)c1 the results were HCV inh -15%, HCMV inh 44, FMDV antiviral 56% and SARS PLP yeast 2%.
Screening CCn1c(=N)c(C(=O)NCC2CCCO2)cc2c(=O)n3cc(C)ccc3nc21 (stereo not drawn) returned LASV entry inh inconclusive, HCMV inh -12, Marburg entry inh 0%[46.1 µM] and FMDV antiviral -16%.
Cc1ccc(-c2nnc(N3CCC(C)CC3)c3ccccc23)cc1C was read as HCV inh inconclusive, LASV entry inh 3%, HCMV inh -27, Marburg entry inh -26%[46.1 µM], FMDV antiviral 20µM* and SARS PLP yeast -1%.
For COc1ccc(-c2[nH]c(-c3cc(OC)c4c(c3)OCO4)nc2-c2ccccc2)cc1 the results were HCV inh inconclusive, LASV entry inh inconclusive, HCMV inh -71*, Marburg entry inh inconclusive, FMDV antiviral -3% and SARS PLP yeast -8%.
`Cc1cc(C)c(S(=O)(=O)N2CCCOC2CNC(=O)C(=O)NCCc2c[nH]c3ccccc23)c(C)c1` (stereo not drawn) gave HCV inh inconclusive, LASV entry inh inconclusive, HCMV inh -82*, Marburg entry inh inconclusive, FMDV antiviral inconclusive and SARS PLP yeast 19%.
O=C(N[C@H]1CC[C@@]23CCCN2C(=O)CCC[C@H]3[C@H]1Cc1ccccc1)c1cccc(C(F)(F)F)c1 was read as HCMV inh -1.
O=C(COC(=O)c1ccc(S(=O)(=O)NCc2ccco2)cc1)Nc1ccccc1OC(F)F was read as HCV inh 11µM*!, LASV entry inh 23%, HCMV inh 60, Marburg entry inh 2%, FMDV antiviral 17% and SARS PLP yeast 5%.
`COc1ccc(/C=C/C=C2C(=O)NC(=S)NC2=O)cc1` gave HCV inh inconclusive, LASV entry inh inconclusive, HCMV inh 7, Marburg entry inh inconclusive and FMDV antiviral 40µM*.
For CCCS(=O)(=O)NCc1c(C)ncc2c1CCN(C(=O)/C=C/c1ccc(F)cc1F)C2 the results were FMDV antiviral 3%.
For COc1cccc(CNc2ccc(C)c(Cl)c2)c1 the results were HCV inh 4%, HCMV inh 23, FMDV antiviral 31% and SARS PLP yeast -1%.
Cc1ccc(C)c(NC2=NS(=O)(=O)c3ccccc32)c1 was read as HCV inh 6%, LASV entry inh -2%, HCMV inh inconclusive, Marburg entry inh 0% and SARS PLP yeast 2%.
`CC(C)Cn1cc(NC(=O)NCc2ccccc2)c2ccccc2c1=O` gave LASV entry inh inconclusive, HCMV inh 7 and FMDV antiviral 22%.
